Inconclusive results are not listed. Values without a mark were called inactive. The source made the active and inactive calls. Calls come from the whole dose curve; as a rule, active = well fitted curve in the direction sought with a large enough effect; inconclusive = small, poorly fitted or top-dose-only effect, or another doubt; inactive = no such curve, though single readings can be large; an effect the other way counts as inactive or inconclusive.

The nature of assay [1]: qHTS of pediatric cancer cell lines to identify multiple opportunities for drug repurposing: Primary screen for LAN-5 cells (AID 1347100). Note: potency is the fitted concentration of half-maximal effect. Summed up: (§1)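 Cells (500-1,000/well) rested 5 h, then received compounds for 48 h; metabolically active cells were measured by CellTiter-Glo luminescence. Final concentrations spanned up to 46 µM (MIPE, 11-point) or 0.59 nM-46 µM (NPC, 8-point) in primary screens, 11-point in follow-ups.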
For orientation: In qHTS, concentration-response curves come from the screen itself.

Assay [2] is described as follows: qHTS of pediatric cancer cell lines to identify multiple opportunities for drug repurposing: Primary screen for Rh18 cells (AID 1347102). Note: nearly all actives have a fitted effect of over 65% in size. Note: potency is the fitted concentration of half-maximal effect. Summed up:
as §1

Assay [3] is described as follows: qHTS of pediatric cancer cell lines to identify multiple opportunities for drug repurposing: Primary screen for OHS-50 cells (AID 1347103). Note: potency is the fitted concentration of half-maximal effect; nearly all actives have a fitted effect of over 40% in size. Summed up: as §1
The nature of assay [4]: qHTS of pediatric cancer cell lines to identify multiple opportunities for drug repurposing: Primary screen for RD cells (AID 1347104). Note: nearly all actives have a fitted effect of over 55% in size. Note: potency is the fitted concentration of half-maximal effect. Summed up:
(§2)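 Viability was measured as metabolically active cells after 48 hours of treatment, read by CellTiter-Glo luminescence. Compounds were tested at multiple final concentrations, giving concentration-response curves.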

A short description of assay [5]: qHTS of pediatric cancer cell lines to identify multiple opportunities for drug repurposing: Primary screen for MG 63 (6-TG R) cells (AID 1347105). Note: nearly all actives have a fitted effect of over 50% in size. Note: potency is the fitted concentration of half-maximal effect. Summed up: as §2
Assay [6] is described as follows: qHTS of pediatric cancer cell lines to identify multiple opportunities for drug repurposing: Primary screen for control Hh wild type fibroblast cells (AID 1347106). Note: nearly all actives have a fitted effect of over 55% in size. Note: potency is the fitted concentration of half-maximal effect. Summed up: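 Cells (500-1,000/well) in growth media were settled 5 h at 37 degrees C, then given compounds for 48 h. Viability was read as CellTiter-Glo luminescence. Primary runs used MIPE at 11 points (0.78 nM-46 µM) and NPC at 8 points (0.59 nM-46 µM); follow-ups used 11 points.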

Assay [7] can be described thus: qHTS of pediatric cancer cell lines to identify multiple opportunities for drug repurposing: Primary screen for Rh30 cells (AID 1347107). Note: series mostly up to about 46 µM; nearly all actives have a fitted effect of over 75% in size. An outline of the steps: as §1
Assay [8] can be described thus: qHTS of pediatric cancer cell lines to identify multiple opportunities for drug repurposing: Primary screen for Rh41 cells (AID 1347108). Note: nearly all actives have a fitted effect of over 70% in size. Note: potency is the fitted concentration of half-maximal effect. Summed up:
as §2

Assay [9] in a line: qHTS of pediatric cancer cell lines to identify multiple opportunities for drug repurposing: Confirmatory screen for NB1643 cells (AID 1347109). Note: nearly all actives have a fitted effect of over 45% in size. Summed up: as §1
The nature of assay [10]: qHTS of pediatric cancer cell lines to identify multiple opportunities for drug repurposing: Confirmatory screen for A673 cells (AID 1347110).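 Note: cells exposed to compound for 48 h before the viability read; nearly all actives have a fitted effect of over 65% in size.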 Note: potency is the fitted concentration of half-maximal effect. An outline of the steps: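 Viability was read as ATP luminescence (CellTiter-Glo) after 48 h of compound exposure at 37 C in A673 cells seeded at 500-1,000/well. Titrations reached 46 uM final, with 11 points in the confirmatory screen. Concentration-response curves were fitted directly.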

Assay [11] can be described thus: qHTS of pediatric cancer cell lines to identify multiple opportunities for drug repurposing: Confirmatory screen for DAOY cells (AID 1347114). Note: nearly all actives have a fitted effect of over 65% in size. Note: potency is the fitted concentration of half-maximal effect. An outline of the steps: (§3)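 Viability measured as metabolically active cells via CellTiter-Glo luminescence following 48 hours of compound exposure, 11-point dilutions in confirmatory testing. 500-1,000 cells/well plated 5 hours before dosing; controls were DMSO and 2.3 µM bortezomib.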

The nature of assay [12]: qHTS of pediatric cancer cell lines to identify multiple opportunities for drug repurposing: Confirmatory screen for NB-EBc1 cells (AID 1347115).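 Note: cells exposed to compound for 48 h before the viability read; nearly all actives have a fitted effect of over 45% in size.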 Note: potency is the fitted concentration of half-maximal effect. An outline of the steps:
as §1

The nature of assay [13]: qHTS of pediatric cancer cell lines to identify multiple opportunities for drug repurposing: Confirmatory screen for SJ-GBM2 cells (AID 1347116). Note: nearly all actives have a fitted effect of over 60% in size. Note: potency is the fitted concentration of half-maximal effect. An outline of the steps: as §3
Assay [14] is described as follows: qHTS of pediatric cancer cell lines to identify multiple opportunities for drug repurposing: Confirmatory screen for BT-37 cells (AID 1347117). Note: nearly all actives have a fitted effect of over 55% in size. Note: potency is the fitted concentration of half-maximal effect. Summed up:
as §1

The nature of assay [15]: qHTS of pediatric cancer cell lines to identify multiple opportunities for drug repurposing: Confirmatory screen for TC32 cells (AID 1347118).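 Note: cells exposed to compound for 48 h before the read; nearly all actives have a fitted effect of over 65% in size.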 Note: potency is the fitted concentration of half-maximal effect. Summed up: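 Measured quantity: luminescence from CellTiter-Glo, reflecting metabolically active TC32 cells following 48 h of compound. Curves came straight from multi-point titrations, with 8 or 11 points in primary and 11 in confirmatory screening.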

The nature of assay [16]: qHTS of pediatric cancer cell lines to identify multiple opportunities for drug repurposing: Confirmatory screen for control Hh wild type fibroblast cells (AID 1347121). Note: nearly all actives have a fitted effect of over 70% in size. Summed up:
as §1

Assay [17] is described as follows: qHTS of pediatric cancer cell lines to identify multiple opportunities for drug repurposing: Primary screen for BT-12 cells (AID 1347101). Note: nearly all actives have a fitted effect of over 25% in size. Note: potency is the fitted concentration of half-maximal effect. Summed up:
as §1

The nature of assay [18]: qHTS of pediatric cancer cell lines to identify multiple opportunities for drug repurposing: Confirmatory screen for LAN-5 cells (AID 1347113). Note: nearly all actives have a fitted effect of over 65% in size. Note: potency is the fitted concentration of half-maximal effect. An outline of the steps:
as §1

A short description of assay [19]: qHTS of pediatric cancer cell lines to identify multiple opportunities for drug repurposing: Confirmatory screen for MG 63 (6-TG R) cells (AID 1347119). Note: nearly all actives have a fitted effect of over 55% in size. Note: potency is the fitted concentration of half-maximal effect. An outline of the steps: as §1
A short description of assay [20]: qHTS of pediatric cancer cell lines to identify multiple opportunities for drug repurposing: Confirmatory screen for Rh41 cells (AID 1347123). Note: nearly all actives have a fitted effect of over 60% in size. Note: potency is the fitted concentration of half-maximal effect. An outline of the steps:
as §1

Regarding `C[C@]12CCC(=O)C=C1[C@@H]1C[C@@H]1[C@H]1[C@@H]3[C@@H]4C[C@@H]4[C@@]4(CCC(=O)O4)[C@@]3(C)CC[C@@H]12`, the Potency result in assay [1], in assay [2], in assay [4], in assay [5], in [6] and in assay [7] was “inactive” each time. The Potency result in assay [8] was “inactive”. Further, the Potency in assay [3] was 24.6 µM (active).
For `CCN(CCCCOC(=O)c1ccc(OC)c(OC)c1)C(C)Cc1ccc(OC)cc1` (stereo not given), the Potency result in [1], in assay [4], in assay [5], in [6], in assay [7] and in assay [8] was “inactive” in each case.
In the case of `COc1cc2c(cc1OC)C(C(C(=O)N(CCc1ccc(OC)c(OC)c1OC)CCc1ccc(OC)c(OC)c1OC)c1ccccc1)=NCC2` (stereo not given), the Potency entry in [1], in assay [2], in assay [4], in assay [6] and in [7] was “inactive” each time.
With `CC1(C)O[C@@H]2C[C@H]3[C@@H]4CCC5=CC(=O)CC[C@]5(C)[C@@]4(F)[C@@H](O)C[C@]3(C)[C@]2(C(=O)CCl)O1`, the Potency entry in assay [1], in assay [2], in assay [4], in assay [5], in assay [6] and in assay [7] was “inactive” each time. Besides, the Potency result in [9], in assay [10], in [11], in assay [12], in [13] and in [14] was “inactive” throughout. Also, the Potency entry in assay [15] and in [16] was “inactive” throughout.
On to `NC(=O)C(=O)N/N=C/c1ccc([N+](=O)[O-])o1`, for which the Potency in assay [1] was 29.9 µM (active). Besides, the Potency entry in assay [6] is “inactive”.
Consider `CCCCCCCCCCCCCCCC[N+](C)(C)CC`, for which the Potency in assay [17] is 2.76 µM (active); in assay [2], 0.473 µM (active); in [3], 0.692 µM (active); in assay [4] it was 13.3 µM (active); in assay [5], 26.6 µM (active); in assay [8] it was 13.3 µM (active).
Turning to `c1ccc(-c2ccc(C(c3ccccc3)n3ccnc3)cc2)cc1` (stereo not given), the Potency result in assay [5], in assay [6] and in [7] was “inactive” throughout.
`C[C@@H]1CN(CCCn2c3ccccc3c3ccccc32)C[C@H](C)N1`: the Potency in assay [4] was 26.6 µM (active); in assay [18], 32.9 µM (active); in assay [11], 20.8 µM (active); in assay [12], 14.7 µM (active); in assay [20], 16.5 µM (active). Further, the Potency entry in [5], in assay [6], in assay [7], in assay [8] and in [19] was “inactive” each time.
With `Oc1c(Cl)cc(Cl)cc1Sc1cc(Cl)cc(Cl)c1O`, the Potency entry in assay [17], in assay [4], in [6] and in assay [8] was “inactive” throughout.
On to `CCOc1ccc(Cc2nccc3cc(OCC)c(OCC)cc23)cc1OCC`, for which the Potency was 6.17 µM (active) in [17] and 7.77 µM (active) in [3]. Also, the Potency entry in [5], in assay [6] and in assay [7] was “inactive” throughout.
For `COc1cccc(CCc2ccccc2OCC(CN(C)C)OC(=O)CCC(=O)O)c1` (stereo not given), the Potency entry in assay [5], in [6], in assay [7] and in assay [8] was “inactive” in each case.
Turning to `COc1ccc(CN2CCN(C(c3ccc(F)cc3)c3ccc(F)cc3)CC2)c(OC)c1OC`, the Potency in assay [3] is 13.8 µM (active). Besides, the Potency result in assay [5], in assay [6] and in assay [7] was “inactive” each time.
For the compound `CC(=O)N/N=C/c1ccc([N+](=O)[O-])o1`, in assay [6], the Potency result was “inactive”.
Regarding `C#C[C@]1(O)CC[C@H]2[C@@H]3CCc4cc(OC5CCCC5)ccc4[C@H]3CC[C@@]21C`, the Potency in assay [3] was 19.5 µM (active). Besides, the Potency entry in [6], in [7] and in [8] was “inactive” in each case.
Turning to `Oc1c(I)cc(I)c2cccnc12`, the Potency entry in assay [6] and in [7] was “inactive” throughout.
As for `CCN(CC)C(=O)/C(C#N)=C/c1cc(O)c(O)c([N+](=O)[O-])c1`, the Potency result in assay [4], in assay [5], in [6], in assay [7] and in assay [8] was “inactive” throughout.
Regarding `CC(=O)O[C@]1(C(C)=O)CC[C@H]2[C@@H]3C[C@H](C)C4=CC(=O)CC[C@]4(C)[C@H]3CC[C@@]21C`, the Potency entry in assay [2], in [5], in [6], in assay [18], in [12] and in [19] was “inactive” throughout. Moreover, in [16], the Potency entry is “inactive”. For the same compound, the Potency was 24.6 µM (active) in assay [3] and 1.31 µM (active) in assay [10].
`CN1CCN(CCCN2c3ccccc3Sc3ccc(S(=O)(=O)N(C)C)cc32)CC1`: the figures for the Potency in assay [2] and in assay [3] were 23.7 µM (active) and 24.6 µM (active), respectively. In addition, the Potency entry in assay [6], in [7] and in assay [8] was “inactive” in each case.
`CN(C/C=C/c1ccccc1)Cc1cccc2ccccc12`: the Potency entry in [2], in assay [4], in assay [6], in assay [7] and in assay [8] was “inactive” each time. The Potency in assay [3] was 27.6 µM (active).
Consider `CN(C)CC/C=C1\c2ccccc2Sc2ccc(Cl)cc21`, for which, in [3], the Potency is 30.9 µM (active). Also, the Potency result in assay [5], in assay [6] and in [7] was “inactive” in each case.
Consider `NC(=NCCCCCCN=C(N)/N=C(\N)Nc1ccc(Cl)cc1)/N=C(\N)Nc1ccc(Cl)cc1`, for which the Potency was 9.78 µM (active) in assay [17] and 26.6 µM (active) in assay [4]. In addition, the Potency result in assay [6] and in assay [7] was “inactive” each time.
As for `C#C[C@]1(OC(C)=O)CC[C@H]2[C@@H]3CCC4=C[C@@H](OC(C)=O)CC[C@@H]4[C@H]3CC[C@@]21C`, the Potency entry in assay [2], in [5], in assay [6], in assay [7] and in assay [8] was “inactive” throughout. Further, the Potency in [3] was 15.5 µM (active).
On to `O=C1[C@H]2CCCC[C@H]2C(=O)N1CCCCN1CCN(c2nsc3ccccc23)CC1`, for which the Potency result in assay [2], in [4], in assay [5], in [6] and in assay [7] was “inactive” in each case.
As to `COc1cccc2c1C(=O)c1c(O)c3c(c(O)c1C2=O)C[C@@](O)(C(=O)CO)C[C@@H]3O[C@H]1C[C@H](N)[C@H](O)[C@H](C)O1`, the Potency was 1.38 µM (active) in assay [17]; 1.1 µM (active) in assay [3]; 2.37 µM (active) in [4]; 5.31 µM (active) in assay [5]; 1.68 µM (active) in assay [6]; 1.68 µM (active) in assay [8]. The Potency in [10] is 0.928 µM (active); in [18] it was 1.04 µM (active); in assay [11] it was 9.27 µM (active); in assay [12], 3.29 µM (active); in assay [13] it was 2.61 µM (active); in assay [14], 0.657 µM (active). The Potency in assay [15] is 0.465 µM (active); in assay [19] it was 5.85 µM (active); in assay [20], 1.47 µM (active). Further, the Potency result in assay [7] is “inactive”.
As to `CC(=O)Oc1ccc2c(c1)CC[C@@H]1[C@@H]2CC[C@]2(C)[C@@H](O)CC[C@@H]12`, the Potency result in assay [2], in assay [4], in [5], in [6], in assay [7] and in assay [8] was “inactive” in each case. For the same compound, the Potency entry in assay [13], in assay [16] and in assay [20] was “inactive” each time. Moreover, in [15], the Potency is 6.57 µM (active).
With `C=C1C(=C/C=C2\CCC[C@]3(C)[C@@H]([C@H](C)/C=C/[C@@H](O)C4CC4)CC[C@@H]23)C[C@@H](O)C[C@@H]1O`, the Potency entry in assay [2], in assay [4], in assay [5], in [6], in assay [7] and in assay [8] was “inactive” in each case. Further, the Potency in assay [3] is 30.9 µM (active).

For the origin of these results see PubChem BioAssay (NCATS).
